# Assay results from PubChem BioAssay AID2099 (Broad Institute, 2009).
# Hit rate of the full screen: of about 330,000 compounds, about 230 (0.07%) were called active. Shown is part of a subset that was picked to be rich in actives. A number with no mark means an inactive call.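 The calls were made as follows: active = more than half of a compound's replicate wells show inhibition beyond 50%, single wells judged on their own value; inconclusive = some, but no more than half, of replicates pass 50% inhibition; inactive = no replicate passes 50% inhibition.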
# Molecular target: Lysine-specific demethylase 4C (Homo sapiens) (UniProt Q9H3R0)
# Assay: JMJD2C H3K9me3 demethylation blockers – biochemical, fluorescence, DELFIA europium, primary screen (AID 2099);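 also: signal counts dimethyl H3K9 product captured on neutravidin plate; 0% = median of DMSO wells and 100% = 0.3 times that DMSO median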
# Conditions: GST-JMJD2C(1-420) H3K9me3 demethylation, at 2.35 µM, hits give high values
# Chain of Lysine-specific demethylase 4C (Homo sapiens) (Q9H3R0 1-420 limits assumed): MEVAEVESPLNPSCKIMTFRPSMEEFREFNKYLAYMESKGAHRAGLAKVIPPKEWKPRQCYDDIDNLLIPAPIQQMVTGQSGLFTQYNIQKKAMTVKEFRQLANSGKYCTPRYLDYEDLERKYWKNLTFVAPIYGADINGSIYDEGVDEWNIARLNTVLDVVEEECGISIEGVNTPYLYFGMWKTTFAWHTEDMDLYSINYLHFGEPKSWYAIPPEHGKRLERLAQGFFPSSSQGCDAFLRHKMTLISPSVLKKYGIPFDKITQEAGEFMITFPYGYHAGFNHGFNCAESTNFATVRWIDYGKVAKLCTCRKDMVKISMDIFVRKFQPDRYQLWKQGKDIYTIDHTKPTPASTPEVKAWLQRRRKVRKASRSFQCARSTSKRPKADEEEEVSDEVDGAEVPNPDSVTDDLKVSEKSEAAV
row,Compound,inhibition
1,Cc1ccc2nc(C)c3c(c2c1)N(c1ccccc1)CC3,0.549%
2,COc1ccc(C2(CNC(=O)Cc3ccc(OC)c(OC)c3)CCCC2)cc1,-23.7%
3,O=C(CC(NS(=O)(=O)c1ccc(Cl)cc1)c1ccco1)NC1CCCC1 (stereo not drawn),-10.3%
4,COc1ccccc1OCC(=O)Nc1c2c(nn1-c1ccc(F)cc1)CS(=O)(=O)C2,-10.7%
5,CN(C)S(=O)(=O)c1ccc(N2CCCC2=O)c([N+](=O)[O-])c1,7.65%
6,CC(C)N(Cc1nnc(-c2ccc(Cl)cc2)o1)C(=O)C1=COCCO1,0.031%
7,O=C1Nc2cc(Cl)c(Cl)cc2N(O)N1c1ccccc1Cl,-2.09%
8,O=S(=O)(NCCc1ccccn1)c1cc(Cl)cc(Cl)c1O,6.23%
9,Cc1ccc(-n2c(CNc3ccc(F)cc3)nnc2SCC(=O)N2CCOCC2)cc1,0.71%
10,CCOc1cc(CN2CCCC(CO)(Cc3ccc(F)cc3F)C2)ccc1OC (stereo not drawn),-2.58%
11,COC(=O)C1C(=O)CC(C)(O)C(C(=O)OC)C1c1ccc2c(c1)OCO2 (stereo not drawn),-4.99%
12,O=C(COc1ccc(Cl)cc1Cl)NCCCNC(=O)c1cnccn1,-5.15%
13,O=C(O)C1CCN1C1CCCCC1 (stereo not drawn),-9.8%
14,O=C(CSc1nc(=O)n2ccccc2n1)Nc1ccc2c(c1)OCCO2,-1.16%
15,COc1ccc(-c2nnc(SC(=O)N3c4ccccc4Sc4ccccc43)o2)cc1,-0.278%
16,CCc1c(C)nc2c(OC)cccc2c1Cl,8.11%
17,C=CCN1C(=O)C(O)(CC(=O)c2ccc(Cl)cc2)c2ccccc21 (stereo not drawn),-1.48%
18,CC(C)n1c(=S)[nH]c2cc(C(F)(F)F)ccc21,9.24%
19,Cc1ccc(C)c(NC(=O)CCC(=O)N/N=C2/CC(=O)CC(C)(C)C2)c1,3.28%
20,Cn1ccnc1-c1nnn(-c2ccc(F)cc2)n1,1.58%
21,CCOC(=O)C(=Cc1ccccc1OC)C(=O)OCC,-1.48%
22,OCCC1CN(Cc2ccc3nsnc3c2)CCN1C1CCCC1 (stereo not drawn),-2.72%
23,CCOc1ccc(N(C)Cc2cc(=O)oc3ccc(OC)cc23)cc1,-5.29%
24,CCN(C(=O)CSc1ncnc2sccc12)c1c(N)n(Cc2ccccc2)c(=O)[nH]c1=O,-1.94%

row,Compound,inhibition
1,CCCCn1c(N)c(N(CCOC)C(=O)c2cccc(S(=O)(=O)N(C)c3ccccc3)c2)c(=O)[nH]c1=O,-2.28%
2,Cc1nc2nc(SCC(=O)Nc3cccc(F)c3)[nH]c2cc1Br,6.95%
3,CCCCc1ccc(S(N)(=O)=O)cc1,1.85%
4,Cc1ccccc1NC(=O)N1CCCC1C(=O)NCc1ccccc1 (stereo not drawn),5.47%
5,Cc1ccc(S(=O)(=O)N2CCC(C(=O)OCC(=O)N(C)c3ccccc3)CC2)cc1C,10.2%
6,O=C(COC(=O)c1ccccc1NC(=O)c1ccco1)Nc1ccc2c(c1)OC(F)(F)O2,-7.33%
7,CC(=O)NC1=NN(C(C)=O)C(C)(c2ccc(Cl)s2)S1 (stereo not drawn),-13.4%
8,N#Cc1c(/N=C/N2CCCC2)oc(-c2ccccc2)c1-c1ccccc1,-7.68%
9,COc1ccc(C)cc1NC(=O)CCCN1C(=O)NC(C)(C)C1=O,-6.72%
10,COc1ccc(Cl)cc1N(CC(=O)N/N=C/c1ccc(OCC(N)=O)cc1)S(C)(=O)=O,4.78%
11,COc1cc(NC(=O)c2ccccc2)c(OC)cc1NC(=O)Cc1ccccc1,0.759%
12,CC1CN(C(=O)CCC(=O)NCCCN2CCC(Cc3ccccc3)CC2)c2cc(Cl)ccc2O1 (stereo not drawn),2.61%
13,CCN1N=C(c2ccccc2)CCC1=O,2.88%
14,C/C(=N\NC(=O)CCn1nc(C)cc1C)C(C)(C)C,-1.66%
15,COCc1cc(C)nc2sc3c(=O)n(-c4cccc5ccccc45)nnc3c12,-7.85%
16,Cc1cccc(-c2noc(CCC(=O)NC3CCCC3)n2)c1,54.2% (active)
17,CCC(=O)N1c2ccc(S(=O)(=O)NCc3ccco3)cc2CC1C (stereo not drawn),15.7%
18,CCc1ccc(N2CC(O)=C(c3nc4ccccc4c(=O)[nH]3)C2=N)cc1,-0.372%
19,COC(=O)c1cc(C(=O)NC(C)C2CC3CCC2C3)cc([N+](=O)[O-])c1 (stereo not drawn),-12.5%
20,CCOc1cnc(-c2c(-c3ccccc3Cl)noc2C)o1,0.379%
21,CN(C)/C=N/c1cc(=O)n(C)c(=O)n1CC1CC1,-0.734%
22,Cc1ccccc1CN1C[C@@H]2C[C@@H](c3ccc4nsnc4c3)N3CCC[C@@]23C1=O,10.6%
23,O=C(NCc1ccccn1)c1cnc2sccn2c1=O,-1.24%
24,CCOc1ccc(NC(=O)CN(C)CC(=O)NC(C)c2ccccc2)cc1OCC (stereo not drawn),2.69%

row,Compound,inhibition
1,CCc1ccc(-c2nnn(Cc3nc4ccccc4s3)n2)cc1,51.2%
2,Cc1sc2ncn(CC(=O)NCCCC(=O)N(C)Cc3ccccc3)c(=O)c2c1C,3.53%
3,COc1cccc(NC(=O)CN(C)CC(=O)c2c(N)n(Cc3ccccc3)c(=O)n(C)c2=O)c1,-0.288%
4,CN(C)c1nc(N)nc(CSc2nnnn2-c2cccc3ccccc23)n1,-13.8%
5,CCOc1ccccc1NC(=O)NC1CCCCCCC1,3.73%
6,CCOc1ccc(-n2c(N)c(C(=O)NCC3CCCO3)sc2=S)cc1 (stereo not drawn),-1.83%
7,COC(C[C@@H](O)[C@H](C)[C@H](O)COCc1ccccc1)OC,13.4%
8,CCOc1ncccc1C(=O)OCC(=O)Nc1cccc(S(=O)(=O)N2CCCCCC2)c1,3.84%
9,COc1ccc(NS(=O)(=O)c2ccc(N3CCN(CCO)CC3)c([N+](=O)[O-])c2)cc1,1.9%
10,NC(=O)c1ccc(N2CCOCC2)nc1,-3.7%
11,CCC(CO)Oc1cc(NC(=O)c2cccc(F)c2)c2ncn(C(C)C)c2c1 (stereo not drawn),-5.85%
12,O=c1cc(-c2ccccc2)[nH]c2cc(F)ccc12,0.818%
13,O=C(NCc1ccc(F)cc1)C(c1ccccc1)N(C(=O)c1csnn1)C1CC1 (stereo not drawn),-35.4%
14,O=C(OCC1O[C@@H](OC(=O)c2cc(O)c(O)c(O)c2)[C@@H](OC(=O)c2cc(O)c(O)c(O)c2)[C@@H](OC(=O)c2cc(O)c(O)c(O)c2)[C@@H]1OC(=O)c1cc(O)c(O)c(O)c1)c1cc(O)c(O)c(O)c1 (stereo partly drawn),97.3% (active)
15,CCC(C)(C(=O)NC1CCCCC1)N(C)C(=O)c1ccc2c(c1)OCO2 (stereo not drawn),10.3%
16,CCN1C(=O)C(=O)N(CC(=O)Nc2cc(C)ccc2C)C1=O,8.4%
17,CC(C)CCN1CCN(Cc2cn[nH]c2C2CCCCC2)CC1CCO (stereo not drawn),-11.2%
18,CC(=O)NCCc1ccc(S(=O)(=O)Nc2ccc(C)c(S(=O)(=O)N3CCOCC3)c2)cc1,-18.7%
19,Cc1ccnc(NC(=O)CCNS(=O)(=O)c2ccc(C)c(C)c2)c1,7.52%
20,CN1CCN(S(=O)(=O)c2cccc(C(=O)Nc3cccc(S(N)(=O)=O)c3)c2)CC1,-5.59%
21,CC(C)(C)n1nnc(CCc2nnn(C(C)(C)C)n2)n1,4.71%
22,Cc1nn(C)c(Cl)c1CN1CCC(Oc2ccc(C(=O)N3CCCC3)cc2)CC1,36.3%
23,CCc1nc2cccnc2n1-c1ccc(C(=O)O)cc1,3.28%
24,Cc1cc(NC(=O)Nc2c[nH]c(=O)[nH]c2=O)ccc1Br,53.4% (active)

row,Compound,inhibition
1,CN(CCCC(=O)Nc1nccs1)S(=O)(=O)c1ccc(Cl)cc1,9.62%
2,Cc1ccc(C2=NN(C)c3nc4ccccc4n3C2)cc1,4.06%
3,CN(C(=O)c1ccccn1)c1nnc(-c2ccccn2)s1,58.4% (active)
4,Cc1cc(C)c(S(=O)(=O)N2CCOCC2)cc1C,8.81%
5,COc1cc(CNCc2ccc3c(c2)OCO3)c([N+](=O)[O-])cc1OC,1.62%
6,CC(C)C[C@@H](N)c1nnc(SCC(=O)c2ccc(Cl)cc2)o1,-0.106%
7,CC1=C(C(=O)N(C)C)C(c2ccccc2OC(F)F)NC(=O)N1 (stereo not drawn),6.88%
8,O=C(CSCc1c(Cl)cccc1Cl)NN1C(=O)c2ccccc2C1=O,-14.7%
9,COC(=O)c1cc(CNC(=O)CC(C)c2ccccc2)ccc1OC (stereo not drawn),-9.06%
10,CCc1ccc(-c2nnn(Cc3nn[nH]n3)n2)cc1,57.7% (active)
11,CCCCCOC(=O)C1=C(C)Nc2nnnn2C1c1ccc(OC)c(OC)c1OC (stereo not drawn),-7.05%
12,COc1cc(CN(C)Cc2nc3cc(C(F)(F)F)ccc3c(=O)[nH]2)ccc1OC(F)F,-0.492%
13,O=c1ccc2c(-c3ccccc3S(=O)(=O)O)c3ccc(O)c(O)c3oc-2c1O,79.5% (active)
14,CCC(C(=O)NCCC(C)C)N(Cc1ccccc1Cl)C(=O)c1snc(C(N)=O)c1N (stereo not drawn),-1.98%
15,C/C=C/C(=O)Nc1nnc(C(C)C)s1,-0.768%
16,Nc1nc(SCC(=O)Nc2cc(C(F)(F)F)ccc2Cl)[nH]c(=O)c1NC(=O)c1ccco1,6.68%
17,COc1ccc(CNC(=O)C(=O)N2CCC3(CC2)OCCN3S(=O)(=O)c2ccc(C)cc2)cc1,28.1%
18,O=C(NCCNc1ccc([N+](=O)[O-])cc1)c1cccc2c(Br)cccc12,7.15%
19,CC(C)(C)NC(=O)NC(=O)CN1CCC(Cc2ccccc2)CC1,-22.7%
20,CC(C)Cn1c(N2CCN(C(=O)/C=C/c3ccccc3)CC2)nc2ccccc21,12%
21,CC(C)CN(C(=O)Cn1c(=O)cnc2ccccc21)C1CCS(=O)(=O)C1 (stereo not drawn),2.23%
